HSF1 activator: increases HSF-1 driven luciferase reporter signal. NIH3T3-HGL HSF-1 luciferase reporter, MG132, 8 h; 100% = twice DMSO control signal. activation, % at 9 µM. actives 1.7% (n = 300,000);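 active = mean replicate activation of at least 50% with a set share of replicates each reaching 50%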
ARNT-TACC3 inh: ARNT/TACC3 interaction disruption; Q9Y6A5; AlphaScreen His-ARNT PAS-B/GST-TACC3 binding, luminescence; TACC3 fragment carries E629A point mutation; inhibition, % at 9.99 µM; actives 0.66% (n = 390,000); AID 623870;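 active = mean inhibition of replicates at least 50% and at least half of replicates each reaching 50%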
HIF act: HIF pathway transcriptional activation. actives 0.32% (n = 300,000). U2OS HRE-luciferase reporter, luminescence; normalized: DMSO 0%, desferrioxamine 100%. activation, % at 7.5 µM (by protocol);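 active = mean activation of at least 10% of the iron chelator positive control signal, with at least half of replicates also reaching 10%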
HSP90 inh: HSP90 refolding inhibition in rabbit reticulocyte lysate. actives 0.91% (n = 290,000). inhibition, % at 5.6 µM. luciferase refolding luminescence, 3 h;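 active = inhibition above the screen-wide mean plus 3 SD, computed separately per campaign, cut at about 16% in these data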;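 also: inhibitors lower the luminescence because luciferase stays unfolded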
HSF1 inh: HSF1 inhibition. AID 2098. NIH3T3-HGL HSE-luciferase, MG132-induced, luminescence 8 h; active compounds read low. activity change, negative = inhibition, % at 7.5 µM (by protocol). actives 0.77% (n = 300,000);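 active = more than half of replicate wells show activity change below -50%, luminescence cut by over half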;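 also: luciferase reports HSF-1 transcriptional activity via heat shock element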
Hits are given with their value; n = inactive; x = not tested or not shown. A selection: hits, their analogues and other compounds. The true share with any hit is near 3.1%.

SMILES	HSF1 activator	ARNT-TACC3 inh	HIF act	HSP90 inh	HSF1 inh
COCCCN1CCN(C2Cc3ccccc3Sc3ccc(Cl)cc32)CC1 (configuration not stated)	n	n	n	n	n
CC1CCN(Cc2c(C(=O)N/N=C/c3cc(Br)ccc3O)nnn2-c2nonc2N)CC1	n	x	53	n	n
CC(C)c1onc(C(=O)N2CCN(c3ccccc3)CC2)c1[N+](=O)[O-]	n	n	n	n	n
O=C(Nc1ccccc1F)N1C[C@@H]2[C@H](c3ccccc31)[C@@H](CO)N2C(=O)Cc1ccccc1	x	n	x	x	x
Cc1cccc(/N=C/c2nc(-c3ccccc3Br)oc2O)n1	91	n	n	n	n
Cc1nc(CN2CCN(Cc3nc(C(c4ccccc4)c4ccccc4)no3)CC2)cs1	69	n	n	n	n
CCC1=CC(c2ccccc2)n2ncnc2N1 (configuration not stated)	n	n	n	x	-84
CCOC(=O)C(=CNc1ccc(C(F)(F)F)cc1)C(=O)OCC	n	n	n	n	n
O=C(N[C@@H]1CC[C@@H](CCn2cc(C3CC3)nn2)O[C@@H]1CO)c1cccnc1	x	n	x	x	x
CCCN(C)C[C@H]1Oc2ncc(-c3cccc(C#N)c3)cc2C(=O)N([C@H](C)CO)C[C@@H]1C	x	n	x	x	x
O=C(Nc1nccs1)C(=O)c1c[nH]c2ccccc12	51	n	n	n	n
Cc1c(Cl)cccc1NC(=S)N1CCN(C(=O)c2ccco2)CC1	n	n	n	n	n
Cc1cc(C)n(-c2ccc(C(=O)N3CCN(c4ccccn4)CC3)cc2)n1	x	n	x	x	x
Cn1c(/C=C/c2ccccc2)nc2ccccc2c1=O	n	n	n	n	-80
CCC(=O)NC(=S)NNC(=O)c1ccc(O)cc1	n	75.1	n	n	n
COc1ccc2cc(C(=O)CS(=O)(=O)c3ccccc3)c(=O)oc2c1	n	n	n	n	n
CC1CCN(C(=O)c2cc3ccccc3c(=O)o2)CC1	n	n	n	n	n
Cc1ccc2nc(NCc3ccccc3)c(C=O)c(=O)n2c1	90	n	n	n	n
COc1cc(/C=N/N=C(N)N)ccc1OCc1ccccc1Cl	55	x	n	n	n
CCn1cc(SCC(=O)Nc2cc(C)on2)c2ccccc21	n	n	n	n	-59
O=C(C[C@@H]1C[C@H]2c3cc(NC(=O)c4cccnc4)ccc3O[C@H]2[C@@H](CO)O1)NCc1ccccc1F	x	n	x	x	x
CS(=O)(=O)Nc1ccc2c(c1)[C@@H]1C[C@H](CC(=O)NCc3cccnc3)O[C@H](CO)[C@@H]1O2	x	n	x	x	x
Cc1csc(Nc2ccccc2)n1	n	n	n	n	n
CC(C)CN=c1cc(-c2ccccc2)oc2ccc(Cl)cc12	60	n	n	n	n
Cc1ccc(NC(=O)CN2C(=S)NC(C)(C)CC2C)cc1Cl (configuration not stated)	x	n	x	n	x
SMILES	HSF1 activator	ARNT-TACC3 inh	HIF act	HSP90 inh	HSF1 inh
CC(C)NC(=O)c1ccc(COc2ccc(C(C)(C)C)cc2)o1	n	n	n	n	n
COc1ccc(C(=O)Cn2c(=N)n(C)c3ccccc32)cc1	n	n	n	n	n
O=C(/C=C/c1ccco1)Nc1nc(-c2ccccn2)cs1	n	65	n	n	n
CCOC(=O)C(=CNc1ccc(NC2=NCC(C)S2)cc1)C(=O)OCC (configuration not stated)	n	n	17	n	n
O=c1c2c(nc3cc(-c4cccc(Cl)c4)[nH]n13)CCC2	n	n	n	n	n
O=C(O)CN1C(=O)/C(=C\c2cc(Br)ccc2OCc2ccc(Cl)cc2)SC1=S	n	n	n	n	n
CSc1ncccc1C(=O)OCc1ccc(COC(=O)c2cccnc2SC)cc1	x	x	x	n	x
CCN(CCn1cccn1)C(=O)c1cc(COc2cc(C)ccc2C)on1	59.4	n	n	n	n
COc1ccc(/C=N/NC(=O)c2cc[n+]([O-])cc2)cc1OC	n	n	n	n	n
O=C(NCCOc1ccc(Cl)cc1)c1ccc2c(c1)OCCO2	x	n	x	x	x
CCOC(=O)c1ccc(NC(=O)/C=C/c2cccs2)cc1	53	n	n	n	n
c1coc(Cn2c(SCc3nc4ccccc4[nH]3)nnc2-c2cnccn2)c1	n	n	n	n	n
Clc1c(-c2ccccc2)nnn1-c1ccccc1	75	n	n	n	n
CCCC#Cc1cnc2c(c1)C(=O)N([C@@H](C)CO)C[C@H](C)[C@@H](CN(C)S(=O)(=O)c1ccccc1)O2	x	n	x	x	x
CN1C(=O)c2cc(NC(=O)c3cccc(F)c3)ccc2OC[C@@H]2O[C@@H](CC(=O)Nc3ccccc3)CC[C@H]21	x	n	x	x	x
O=C(Nc1c(F)cccc1F)c1cnc(N2CCN(c3ccccn3)CC2)c2ccccc12	n	n	n	n	n
N/C(=N\OC(=O)COc1ccc2ccccc2c1Br)c1ccccn1	83	n	n	n	n
O=C(N/N=C/c1ccccn1)c1cc([N+](=O)[O-])cc([N+](=O)[O-])c1	n	61	n	n	n
CN(C)C(=O)C[C@H]1C[C@H]2c3cc(NC(=O)NC4CCCC4)ccc3O[C@H]2[C@@H](CO)O1	x	n	x	x	x
COc1cccc(OCCN2CCN(c3ncnc4c3cnn4-c3ccccc3)CC2)c1	n	n	n	n	n
Cc1nn(C)c(Oc2ccccc2)c1CCNS(=O)(=O)c1ccc(Cl)cc1	55	n	n	n	n
CCN1CCc2c(OCC(=O)Nc3cccc(C)c3C)cccc2C1=O	n	x	n	n	n
C/C(CC(=O)Nc1ccc(Cl)cc1C(F)(F)F)=N\NC(=O)c1cccs1	65	n	n	n	n
COc1ccc(NC(=O)N[C@H]2CC[C@H](CCNS(=O)(=O)c3ccccc3F)O[C@@H]2CO)cc1	x	n	x	x	x
COCC(=O)Nc1ccc2c(c1)OC[C@H](C)N(C(=O)Cc1ccccn1)C[C@H](C)[C@H](OC)CN(C)C2=O	x	n	x	x	x
CC1CN(C(=O)Nc2ccc3c(c2)OCCO3)CC(C)O1 (configuration not stated)	n	n	n	n	-58
Cc1ccc(NC(=O)c2cnc(N3CCN(c4ccccn4)CC3)c3ccccc23)c(Br)c1	n	n	n	n	-63
C[C@H](CO)N1C[C@H](C)[C@H](CN(C)C(=O)Nc2ccc(F)cc2)Oc2c(NC(=O)c3nc4ccccc4s3)cccc2C1=O	x	n	x	x	x
CC(C)(C)C(=O)Nc1sc2c(c1C#N)CCN(Cc1ccccc1)C2	57	n	n	n	n
C1=C(c2ccccc2)Nc2ncnn2C1c1ccccc1 (configuration not stated)	n	n	n	x	n
